# JMJD2A Tudor – inhibitors of human JMJD2A Tudor domain; AlphaScreen JMJD2A-Tudor / H3K4me3 peptide binding; Potency, µM (doses to about 114 µM), inactives show at the top dose activity change, negative = inhibition, actives largely listed as inhibitors; 4.4% of 390,000 active; O75164; AID 504339; also: % is scaled to controls: 0 for no effect and ±100 for the full control effect; nearly all actives have a fitted effect of over 50% in size
# BAZ2B block – BAZ2B (human) inhibition; Potency, µM (series often up to 114 µM), inactives show top-dose activity change, negative = inhibition, usual class: inhibitors; AlphaScreen BAZ2B-H3K14Ac peptide displacement; 4.4% of 360,000 active; AID 504333; also: % is scaled to controls: 0 for no effect and ±100 for the full control effect; nearly all actives have a fitted effect of over 60% in size
#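 In this displacement format the biotinylated H3(5-23) peptide acetylated at Lys14 serves as ligand at 50 nM, with BAZ2B at 50 nM in PBS pH 7.4 containing 0.01% Tween-20. Donor and acceptor beads are 10 ug/mL final.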
# L3MBTL1 inh – blocks human L3MBTL1; Q9Y468; AlphaScreen L3MBTL1–H3K9me1 peptide binding; Potency, µM (doses to about 57.1 µM), inactives show at the top dose activity, negative = inhibition, usual class: inhibitors; 0.66% of 230,000 active; AID 485360; also: % is scaled to controls: 0 for no effect and ±100 for the full control effect; nearly all actives have a fitted effect of over 60% in size
#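 AlphaScreen assay: L3MBTL1 (50 nM final) was preincubated 30 min at room temperature with biotinylated H3(1-15)K9me1 peptide (75 nM final), then 30 min with library compounds; streptavidin donor and nickel chelate acceptor beads (10 ug/mL final) added, 30 min dark.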
# G9a inh – G9a (human) methyltransferase inhibition; G9a H3K9 monomethylation, AlphaScreen, 2 h; Q96KQ7; 8.8% of 350,000 active; AID 504332; Potency, µM (series often up to 102 µM), without a hit: at the highest dose activity, negative = inhibition, actives largely listed as inhibitors; also: % is scaled to controls: 0 for no effect and ±100 for the full control effect; nearly all actives have a fitted effect of over 75% in size
# Target sequence (Q96KQ7 913-1193 limits assumed): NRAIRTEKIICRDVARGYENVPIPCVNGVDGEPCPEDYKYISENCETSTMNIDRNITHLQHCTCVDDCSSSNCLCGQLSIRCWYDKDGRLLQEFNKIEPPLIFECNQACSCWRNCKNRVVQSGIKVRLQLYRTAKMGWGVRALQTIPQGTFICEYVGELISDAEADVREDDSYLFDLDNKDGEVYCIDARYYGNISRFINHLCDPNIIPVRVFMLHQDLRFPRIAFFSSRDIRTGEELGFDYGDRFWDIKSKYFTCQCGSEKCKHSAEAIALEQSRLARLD
#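 Quantitative HTS format: methyltransferase activity on a biotin-tagged H3K9 peptide is measured by AlphaScreen, using a rabbit anti-monomethyl-H3K9 antibody with streptavidin donor and anti-IgG acceptor beads. Final levels are 20 nM enzyme, 500 nM peptide, 20 uM SAM; 2 h RT.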
# HP1b binding inh – blocks HP1-beta chromodomain binding to methylated histone tails. P83916. AlphaScreen HP1-beta / biotin-H3K9me3 peptide binding. Potency, µM (series often up to 114 µM), for inactives: at the top dose activity change, negative = inhibition, most hits filed as inhibitors. 0.56% of 390,000 active; also: nearly all actives have a fitted effect of over 70% in size
# Target sequence (P83916 whole entry, looked up): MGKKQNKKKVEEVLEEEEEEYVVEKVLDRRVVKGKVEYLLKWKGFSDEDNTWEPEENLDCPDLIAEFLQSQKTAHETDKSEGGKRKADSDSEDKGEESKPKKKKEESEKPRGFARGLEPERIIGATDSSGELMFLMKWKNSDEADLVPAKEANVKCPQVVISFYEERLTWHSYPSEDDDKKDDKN
#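 HP1-beta protein (50 nM final) preincubated 30 min at room temperature with biotinylated H3(1-18)K9me3 peptide (50 nM) in PBS pH 7.4, 0.01% Tween-20, then compound added for 30 min. AlphaScreen streptavidin donor/nickel chelate acceptor beads (10 ug/mL final), 30 min dark, luminescence read.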
# Sfp inh – Sfp phosphopantetheinyl transferase inhibition; Q9F4F7; Biochemical Sfp PPTase activity, qHTS; Potency, µM, without a hit: largest response in the series, negative = inhibition, actives largely listed as inhibitors; 3.5% of 310,000 active;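 also: the enzyme is Sfp with the accession as filed and its product quenches rhodamine fluorescence; 0% = enzyme reaction without inhibitor and -100% = no enzyme wells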
#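 Step 1, compound plus 15 nM Sfp-PPTase, 15 min, room temperature. Step 2, add rhodamine-CoA (5 uM) and BHQ-2-YbbR (12.5 uM). Step 3, read 525/598 nm fluorescence at 0 and 30 min.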
# Numbers without * were called inactive; ? = inconclusive; . = no result shown; [ ] = dose if it differs, or a comment. Only some compounds are listed: those with a hit (about 12% of all), similar ones and a draw of the others. Calls follow the shape of the dose curve; as a rule, active = well fitted curve in the direction sought with a large enough effect; inconclusive = small, poorly fitted or top-dose-only effect, or another doubt; inactive = no such curve, though single readings can be large; an effect the other way counts as inactive or inconclusive. Potency is read from the fitted curve at half-maximal effect.
SMILES,JMJD2A Tudor,BAZ2B block,L3MBTL1 inh,G9a inh,HP1b binding inh,Sfp inh
O=C(c1ccc(F)cc1F)N(Cc1ccccn1)Cc1ccco1,?,?,-3%,22µM*,23%,-6%
COc1cccc(OC(=O)CSc2nnc(-c3ccc4c(c3)OCO4)o2)c1,-31%,-3%,.,-32%[59 µM],22%,.
CCCCn1c(N)c(N(CC(C)C)C(=O)Cn2c(=O)cnc3ccccc32)c(=O)[nH]c1=O,8%,-1%,6%,45µM*,47%,.
CS(=O)(=O)c1cccc(C(=O)Nc2cccc(S(=O)(=O)N3CCCC3)c2)c1,-7%,2%,-2%,?,14%,.
COc1ccccc1S(=O)Cc1ccc(C(=O)NC2CCCC2)o1 (configuration not stated),-11%,11%,.,28µM*,55%,-21%
Cc1ccc(C)c(NC(=O)CN(C)C(C)C(=O)N2CCCC2)c1 (configuration not stated),-3%,.,5%,.,0%,.
CCn1c(-c2cc(-c3ccc(OC(C)C)cc3)nc3ccccc23)n[nH]c1=S,-20%,-34%,.,28µM*,4%,4%
CCOc1ccccc1OC(=O)CN1C(=O)c2ccccc2C1=O,2%,-7%,4%,.,31%,-6%
COc1cccc(-c2nccc(NCc3cccc(C)c3)n2)c1,.,.,.,.,.,-13%
CCN(Cc1ccccc1)S(=O)(=O)c1ccc(C(=O)Nc2nnc(C)o2)cc1,-34%,?,.,59%,42%,21%
O=C(C1=C(O)C(=O)N(Cc2ccco2)C1c1cccc(Cl)c1)c1ccco1 (configuration not stated),-21%,5%,.,54%,25%,-15%
O=C(NCc1ccccc1)Nc1ncnc2c1C(c1ccccc1)c1c(ccc3ccccc13)O2 (configuration not stated),-27%,.,.,.,.,.
CC(C)c1cccc2c([Si](C)(C)C)c3c(nc12)-c1cccc(=O)n1C3,.,.,.,.,.,45µM*
C/C(=N\Nc1ccc(F)cc1F)c1ccccc1O,-2%,-7%,10%,14µM*,42%,-1%
CCCCS(=O)(=O)N1CCCC(C(=O)Oc2ccc(Cl)cc2)C1 (configuration not stated),4%,-3%,8%,39%,75%,24%
CC(C)=CCC/C(C)=C/CNC(=O)C[C@H]1C[C@H](C(=O)N2CCOCC2)[C@@]2(C)c3[nH]c4cc(-c5ccco5)ccc4c3CCN2C1=O,40µM*,.,?,.,?,.
CCCN1CCC(=O)N([C@H](COc2ccccc2)c2ccccc2)CC1,-12%,?,0%,40µM*,23%,-1%
CCN1CCN(c2ncnc3c2nnn3Cc2ccccc2)CC1,-13%,0%,5%,40µM*,17%,-3%
CC1=NN(C(N)=S)C(=O)C1N=Nc1cccc2ccccc12 (configuration not stated),.,40µM*,-1%,.,.,-1%
Cc1occc1-c1nnc(SCC(=O)O)n1-c1ccccc1,0%,-3%,.,-4%[59 µM],16%[57 µM],-14%
CCN1C(=O)c2cccc3cccc1c23,32µM*,36%,.,-23%[12.7 µM],9%,16µM*
CCOC(=O)N1CCN(S(=O)(=O)c2ccc(C(=O)Nc3nnc(CSC)o3)cc2)CC1,45µM*,79µM*,16%,-3%[59 µM],51%,9%
O=C(Oc1c(Cl)cc(Cl)c2cccnc12)c1cccc([N+](=O)[O-])c1,?,28µM*,?,?,-18%,6%
COc1ccc2[nH]cc(CCNc3ncnc4ccc(-c5ccccc5C#N)cc34)c2c1,.,.,.,.,.,15%
CCN(CC(=O)Nc1ccccc1C(F)(F)F)C(=O)CN1C(=O)NC2(CCCCC2)C1=O,-15%,12%,5%,25%[0.501 µM],31%,.
SMILES,JMJD2A Tudor,BAZ2B block,L3MBTL1 inh,G9a inh,HP1b binding inh,Sfp inh
CC1(C)CCC(=NNC(N)=S)CC1,0.71µM*,.,.,.,?,.
COc1ccccc1CNC(=O)CNC(=O)N1CC(=O)Nc2ccccc21,3%,-13%,.,21%,33%,16%
Cc1ccc(C(C)C)cc1OCCn1cncn1,2.2µM*,79µM*,7%,11µM*,50µM*,?
S=c1[nH]nc(C2CCCCC2)n1/N=C/c1ccc(Br)s1,-22%,10%,-2%,8.9µM*,26%,21%
Cc1cc(C)c(NC(=O)Cn2c(=O)n(-c3cccc(C(F)(F)F)c3)c(=O)c3c(C)c(C)sc32)c(C)c1,-13%,2%,.,-26%[59 µM],13%,.
CCN1CCN(C(=O)CCc2nnc3ccc(N4CCC5(CC4)OCCO5)nn23)CC1,-3%,-11%[57.1 µM],.,?,33%,21%
CN1CCc2c(sc(/N=C/c3c[nH]c4ccccc34)c2C(N)=O)C1,?,-28%,-12%,45µM*,-27%,?
CCN(CC)CCOCCOC(=O)C(CC)(CC)c1ccccc1 (tested in a mixture with another compound),.,.,.,-1%[59 µM],.,-2%
O=C1N=C(N2CCCCC2)SC1=C1CCCC1,-11%,-4%,-2%,10%[59 µM],13%,-18%
Cc1ccc2onc(CNC(=O)NCc3ccc(Cl)cc3)c2c1,-14%,-1%,.,10%[59 µM],25%,.
CCn1c(O)c(N=NC2=NC(=O)CS2)c2ccccc21,?,50µM*,-8%,2%[0.0925 µM],-6%,-29%
Cc1nnc(NC(=O)c2nc(S(=O)(=O)Cc3ccccc3C)ncc2Cl)s1,?,56µM*,.,?,33%,?
O=C(COC(=O)CNC(=O)C1CCCCC1)NCc1ccc(Cl)cc1,-18%,.,6%,.,21%,.
COC(=O)C1(C)C=C2C(=C(c3ccccc3)C(=O)C2C)CN1 (configuration not stated),.,.,.,.,.,17%
CCC(=O)Nc1ccc(N2CCC(C)CC2)cc1,-16%,-7%,-16%,8.9µM*,25%,3%
NCC(=O)N[C@@H](CCCN=C(N)N)C(=O)NCC(=O)N[C@@H](CC(=O)O)C(=O)N[C@@H](CO)C(=O)O,.,.,.,.,.,21%
O=C(O)c1cccc(S(=O)(=O)N2CCN(C(c3ccccc3)c3ccccc3)CC2)c1,-15%,?,-6%,35µM*,24%,6%
